Hits are enriched below; roughly 4.7% of the tested compounds scored in any of these assays.
ATXN viability: cell viability loss in ATXN counter-screen; actives 0.49% (n = 400,000); Potency, µM (highest dose often 56.7 µM), hits mostly cytotoxic; AID 651635; S2 cells (HEK-293 line with an ATXN2-luciferase reporter) viability, CellTiter-Fluor protease fluorescence, 24 h; further: nearly all actives have a fitted effect of over 40% in size
DRD3 agonist: activates the human D3 dopamine receptor; P35462; D3R DiscoveRx beta-arrestin cells, luminescence, 90 min; AID 652048; actives 0.58% (n = 410,000); max activation, %; in the data active means max activation above about 30%
Target sequence (P35462 whole entry, looked up): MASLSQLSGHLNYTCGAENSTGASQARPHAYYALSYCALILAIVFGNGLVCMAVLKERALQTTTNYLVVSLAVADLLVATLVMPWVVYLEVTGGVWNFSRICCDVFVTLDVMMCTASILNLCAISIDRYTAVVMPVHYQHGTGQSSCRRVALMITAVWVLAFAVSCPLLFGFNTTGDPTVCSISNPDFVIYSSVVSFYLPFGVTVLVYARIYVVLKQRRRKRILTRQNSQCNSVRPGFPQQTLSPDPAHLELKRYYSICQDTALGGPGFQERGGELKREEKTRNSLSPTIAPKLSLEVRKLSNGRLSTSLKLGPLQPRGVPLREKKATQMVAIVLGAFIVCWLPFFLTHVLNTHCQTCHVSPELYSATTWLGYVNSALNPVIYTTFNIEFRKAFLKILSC
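Cells at 1500/well, incubated overnight, then treated with pinned compounds (dopamine as control) for 90 min at 37 degrees C. DiscoveRx reagent added for 30 - 60 minutes at room temperature; luminescence read.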
HepG2 tox: HepG2 cytotoxicity, counter-screen for TGF-b inhibitors; HepG2 CAGA-GFP viability, ATP luminescence, 18 h; Potency, µM (highest dose often 46.1 µM), most hits filed as cytotoxic; actives 0.76% (n = 410,000)
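HepG2 CAGA-GFP cells (1000/well, DMEM with 1% FBS) received compound, then TGF-beta at 500 pg/mL final, and were incubated 18 hours at 37 degrees C. Viability was read by CellTiter-Glo luminescence. Media-only wells were set as complete cell-killing and DMSO as no toxicity.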
ATXN2 expr inh: inhibitors of ATXN2 expression | actives 0.72% (n = 360,000) | Potency, µM (doses to about 57 µM), usual class: inhibitors | AID 1745845 | HEK-293 ATXN2-luciferase reporter, luminescence, 24 h; further: nearly all actives have a fitted effect of over 55% in size
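ATXN2-luciferase reporter cells (luciferase flanked by upstream and downstream ATXN2 gene portions) were treated 24 h at 37 °C with compounds at up to 57 uM. SteadyGlo luminescence gave expression; GF-AFC fluorescence gave viability.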
TGFb inhibitor: blocks TGF-b signaling | actives 1.2% (n = 410,000) | HepG2 CAGA-GFP TGF-b/SMAD3 reporter, GFP fluorescence, 18 h; TGF-beta stimulated, 500 pg/mL final | Potency, µM (series often up to 46.1 µM), hits mostly inhibitors; further: nearly all actives have a fitted effect of over 65% in size
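GFP signal (ex488/em500-530) from TGF-beta-stimulated HEPG2 CAGA-GFP cells, 500 pg/mL final, 18 h at 37 degrees C in DMEM plus 1% FBS, normalized to unstimulated and DMSO-stimulated controls.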
DRD3 antagonist: D3 dopamine receptor (human) antagonism | P35462 | actives 2.5% (n = 360,000) | D3R cells, DiscoveRx beta-arrestin luminescence, antagonist mode; active compounds read low | AID 652054 | max response, negative = inhibition, %; in the data active means max response below about -50%; inconclusive means no clear call, values can overlap the other calls
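Cells plated overnight at 1500 cells/well, then exposed to library compounds with dopamine controls for 90 minutes at 37 degrees C. DiscoveRx reagent added for 30–60 minutes at room temperature; luminescence read, quantitative HTS format.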
Of the large screens only hits and unclear results are named; the others gave an inactive call; ! = a repeat was not active. Unless noted, the call rests on the fitted dose curve; in most records, active means well fitted curve in the direction sought with a large enough effect; inconclusive means small, poorly fitted or top-dose-only effect, or another doubt; inactive means no such curve, though single readings can be large; an effect the other way counts as inactive or inconclusive.

COc1ccccc1C1CN(Cc2ccc(Sc3nncn3C)o2)Cc2ccccc2O1 (configuration not stated)	none (no result: DRD3 agonist, HepG2 tox, ATXN2 expr inh, TGFb inhibitor, DRD3 antagonist)
O=C1c2ccccc2C(=O)N1Nc1ccc([N+](=O)[O-])cc1[N+](=O)[O-]	DRD3 antagonist -75
CNC(=O)CSc1nnc(-c2ccc3c(c2)OCO3)n1C	none (no result: ATXN2 expr inh)
O=C(CCCl)NCCc1ccccc1	none (no result: DRD3 agonist, HepG2 tox, TGFb inhibitor, DRD3 antagonist)
CC1CCN(CC(O)COc2ccc(-c3ccccc3)cc2)CC1 (configuration not stated)	ATXN2 expr inh inconclusive, DRD3 antagonist -73
c1ccc(SCCN2CCN(c3ccccc3)CC2)cc1	DRD3 antagonist -103
O=C(CN1CCN(Cc2ccccc2)CC1)N1CCCc2ccccc21	DRD3 antagonist -51.0 (no result: ATXN2 expr inh)
CCOC(=O)c1ccc(/C=C2/C=C(c3ccccc3)N(c3ccc(Cl)c(C(=O)O)c3)C2=O)cc1	ATXN viability inconclusive, ATXN2 expr inh 11µM, DRD3 antagonist inconclusive
O=C(CNC(=O)c1ccco1)OCC(=O)c1ccc([N+](=O)[O-])cc1	DRD3 agonist 32
CCCCNCCCOc1ccc(C)cc1Br	ATXN viability inconclusive, DRD3 antagonist -67 (no result: ATXN2 expr inh)
CCCCN(C)Cc1cc(=O)oc2cc3c(cc12)CCCC3	DRD3 antagonist -91 (no result: ATXN viability)
Cc1ccnc(NS(=O)(=O)c2ccc(NC(=O)Nc3ccc(S(=O)(=O)Nc4nccc(C)n4)cc3)cc2)n1	none (no result: ATXN viability, DRD3 agonist, HepG2 tox, TGFb inhibitor, DRD3 antagonist)
N#Cc1ccc(NC(=O)Nc2ccccc2Br)c2n[nH]nc12	none (no result: ATXN viability, DRD3 agonist, HepG2 tox, TGFb inhibitor, DRD3 antagonist)
Cc1c(NC(=O)c2cc3ccccc3o2)cccc1-c1nc2ccccc2o1	TGFb inhibitor inconclusive (no result: DRD3 antagonist)
CC(=NNC(=O)c1ccncc1)c1ccccc1Cl	none
c1ccc(OCCN2CCN(C(c3ccccc3)c3ccccc3)CC2)cc1	TGFb inhibitor inconclusive, DRD3 antagonist -89
COc1cc(-c2cc(C)c3cccc(OC)c3n2)cc2c1OCCN(C(=O)CCn1ccc(C)n1)C2	none (no result: DRD3 agonist, HepG2 tox, ATXN2 expr inh, TGFb inhibitor, DRD3 antagonist)
CN(C)c1cc[n+](CC(=O)N2CCCc3ccccc32)cc1	ATXN2 expr inh inconclusive, DRD3 antagonist inconclusive
O=C(Nc1cc(Cl)ccc1O)C1CC(c2c(F)cccc2Cl)=NO1 (configuration not stated)	none
Cc1ccc(C)c(N2CCN(C(=O)C3CCN(Cc4nc(-c5cccc(Cl)c5)oc4C)CC3)CC2)c1	none (no result: DRD3 antagonist)
Cc1ccc(CCNC(=O)c2ccc(NC(=O)N3CCSc4ccccc43)cc2)cc1	none (no result: DRD3 antagonist)
Cc1ccc(OCCn2c(CNc3cccc(C)c3)nc3ccccc32)cc1	TGFb inhibitor 12.6µM (no result: DRD3 antagonist)
Clc1cccc(-n2ncc3c(NCCC4=CCCCC4)ncnc32)c1	none (no result: DRD3 antagonist)
Cn1nc([N+](=O)[O-])nc1S(C)(=O)=O	ATXN viability inconclusive, HepG2 tox 20µM, ATXN2 expr inh inconclusive, TGFb inhibitor 13µM
CCCCOC(=O)c1ccc(Nc2nc3ccccc3c3nnc(C)n23)cc1	none (no result: ATXN viability, ATXN2 expr inh, DRD3 antagonist)
CCC(C)NC(=O)Cn1c(=O)n(CCCCCC(=O)NCc2ccccc2Cl)c(=O)c2sccc21 (configuration not stated)	none (no result: ATXN viability, ATXN2 expr inh, DRD3 antagonist)
CCCCCc1cc(=O)oc2c(C(CCN(CC)CC)c3cc(OC)c(OC)c(OC)c3)c(OC)cc(OC)c12 (configuration not stated)	ATXN viability 32µM, HepG2 tox 18µM, ATXN2 expr inh inconclusive, TGFb inhibitor inconclusive
O=C(C[C@H]1C/C=C\CC[C@H](Cc2ccc(F)cc2)C(=O)O[C@@H](c2ccccc2)CNC1=O)N[C@H](CO)Cc1ccccc1	ATXN viability inconclusive, TGFb inhibitor inconclusive
Cc1ccnc(NC(=O)c2ccc(OCC3CCCO3)cc2)c1 (configuration not stated)	ATXN2 expr inh 5.6µM
CC(=NNc1nc2ccccc2s1)c1ccncn1	ATXN2 expr inh inconclusive, TGFb inhibitor inconclusive, DRD3 antagonist -57 (no result: ATXN viability)
CC(=O)c1ccc(NS(=O)(=O)c2cccc(S(=O)(=O)c3ccc(Cl)cc3)c2)cc1	TGFb inhibitor inconclusive (no result: DRD3 antagonist)
CCC(=O)OC1(C(C)=O)CCC2C3CCC4=CC(=O)CCC4(C)C3CCC21C (configuration not stated)	ATXN viability inconclusive, ATXN2 expr inh 20µM
C=CCN1C2CCCC1CC(NC(=O)Nc1cccc(C(C)=O)c1)C2 (configuration not stated)	none
O=c1oc2cc([N+](=O)[O-])ccc2nc1/C=C(\O)c1cccc(Br)c1	DRD3 antagonist -56
COc1ccc(CN2CCCC(n3cc(C(=O)N4CCCCC4)nn3)C2)c(OC)c1 (configuration not stated)	none (no result: DRD3 agonist, HepG2 tox, ATXN2 expr inh, TGFb inhibitor, DRD3 antagonist)
CC1CCCN(CCOc2ccc3ccccc3c2Br)C1 (configuration not stated)	TGFb inhibitor inconclusive, DRD3 antagonist -96 (no result: ATXN2 expr inh)
Cc1ccc2nc(N3CCN(c4cccc(Cl)c4)CC3)c(-n3nc(C)cc3C)nc2c1	none (no result: DRD3 antagonist)
COc1ccc(NC(=O)c2cc(-c3cc(F)ccc3OC(C)C)n[nH]2)c(OC)c1	none
COCc1c(C(=O)NC2CCCC2)cnn1-c1nccc(-c2cccs2)n1	none (no result: DRD3 agonist, HepG2 tox, ATXN2 expr inh, TGFb inhibitor, DRD3 antagonist)
O=C(/C=C/c1ccc(Br)cc1)c1ccc(NC2=NCCCS2)cc1	ATXN viability 32µM, ATXN2 expr inh inconclusive, TGFb inhibitor inconclusive, DRD3 antagonist -55
Cc1nnc(N2CCCC(C(=O)NCCc3ccccc3)C2)c2nn(-c3ccccc3)c(C)c12 (configuration not stated)	ATXN viability 13µM (no result: DRD3 antagonist)
COc1ccc(CCNC(=O)C2CCN(C(=O)c3ccc(Cl)cc3)CC2)cc1	none
O=c1oc2ccccc2c(Nc2cccc(O)c2)c1[N+](=O)[O-]	DRD3 antagonist -81
COc1cc2c(cc1OC)C(c1ccc(-c3ccc(Cl)cc3Cl)o1)=NCC2	ATXN viability inconclusive, ATXN2 expr inh inconclusive, TGFb inhibitor 14µM
C[C@H](CO)N1C[C@H](C)[C@@H](CN(C)S(=O)(=O)c2ccccc2)Oc2ccc(NC(=O)CCC(F)(F)F)cc2C1=O	DRD3 agonist 35
Cc1ccc(-c2cc(C(=O)N(Cc3ccc(C(C)(C)C)cc3)Cc3ccco3)no2)cc1	none (no result: DRD3 antagonist)
COc1ccc(CCC(C)NCC2CCCCC2)cc1 (configuration not stated)	DRD3 antagonist -70
COc1cc2c(cc1OC)C(c1ccc(-c3ccc(Cl)c(Cl)c3)o1)=NCC2	HepG2 tox 11µM!, ATXN2 expr inh inconclusive, TGFb inhibitor 11µM
CNC(=O)c1ccc(-c2cnc3ncc(Cc4ccc5ncccc5c4)n3n2)cc1F	none (no result: ATXN viability, DRD3 agonist, HepG2 tox, TGFb inhibitor, DRD3 antagonist)
Cc1ccc2c(c1)c1c(n2CC(O)CNC(C)(C)C)CCCC1 (configuration not stated)	ATXN viability inconclusive, TGFb inhibitor inconclusive
